Molecules are shown by their SMILES. Active and inactive are the calls of the source.

The values that follow come from PubChem BioAssay.

In assay [1] the test system is PRMT1 (protein arginine N-methyltransferase 1). Briefly: PRMT1 binders on small-molecule microarrays, primary screen, biochemical, small-molecule microarray, 635 nm fluorescence (AID 1088).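 Note: binding of Prmt1 protein to compounds spotted on small-molecule microarray slides.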 To be noted: small-molecule microarray binding, higher = more signal.
A short description of assay [2]: yeast growth modulation, basal conditions, primary screen, YJM789 clinical isolate, OD600, 24 h (AID 1089).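 Note: growth of clinical yeast isolate S. cerevisiae YJM 789 seeded 1000 cells per well; test concentration not given here.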 To be noted: S. cerevisiae YJM789 growth, higher = more signal, called active from +8 up or from −8 down.
Assay [3] in a line: fission yeast growth modulation, primary screen, strain 972, OD600, 24 h, no modulator (AID 1090).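 Note: basal condition with compound alone and no growth modifier present; test concentration not given here.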 The settings on record: S. pombe 972 growth, higher = more signal, called active from +8 up or from −8 down.
Assay [4] can be described thus: S. cerevisiae growth modulation with rapamycin, primary screen, strain BY4716, OD600, 96 h (AID 1091). Note: test concentration not given here. To be noted: higher = more signal, called active from +8 up or from −8 down.
Assay [5] deals with Torsin-1A-interacting protein 2 (Homo sapiens) (UniProt Q8NFQ8). Briefly: LULL1 binders on small-molecule microarray, primary screen, cell lysate, human LULL1 lysate, 635/667 nm fluorescence (AID 1092).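 Note: probe is lysate of COS7 cells overexpressing human LULL1; score merges per-feature 667 nm fluorescence with signal-to-noise.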 The settings on record: hLULL1 lysate binding, 635 nm fluorescence, higher = more signal.
The nature of assay [6]: E. coli growth modulation, two-sided OD650, primary screen, E. coli filamentation project, strain DRC41, 24 h (AID 1093).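 Note: MC1000 strain lacking acrAB efflux and sulA so SOS filamentation is blocked; test concentration not given here.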 To be noted: OD650, 24 h, higher = more signal, called active from +8 up or from −8 down.
A short description of assay [7]: small-molecule microarray binders of probe aLefty2, primary screen, biochemical, biotinylated probe, 635/667 nm fluorescence (AID 1094).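 Note: score merges spot fluorescence near 667 nm with spot signal-to-noise ratio.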 The settings on record: higher = more signal.
The subject of assay [8] is Noggin (protein binding on small-molecule microarray). Briefly: Noggin binders on small-molecule microarray, primary screen, biochemical, 635/667 nm fluorescence (AID 1095).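 Note: score merges 667 nm feature fluorescence with signal to noise over triplicate slides.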 To be noted: 635 nm fluorescence, higher = more signal.
Assay [9] addresses Neurogenic locus notch homolog protein 3 (Homo sapiens) (UniProt Q9UM47). Briefly: NOTCH3 binders on small-molecule microarray, primary screen, biochemical, 635/667 nm fluorescence (AID 1096). The settings on record: NOTCH3 binding, 635 nm fluorescence, higher = more signal.
A short description of assay [10]: small-molecule microarray binders of probe aEGFR, primary screen, biochemical, biotinylated probe, 635/667 nm fluorescence (AID 1097).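 Note: probe is a biotinylated anti-EGFR antibody binding compounds printed on slides; score combines fluorescence near 667 nm and signal to noise of each spot.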 To be noted: higher = more signal.
Assay [11] relates to Plasmodium falciparum Sir2 (PF13_0152, Sir2A). Nature of the assay: pfSir2 binders on small-molecule microarrays, primary screen, biochemical, small-molecule microarray, 635 nm fluorescence (AID 1098).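 Note: score merges spot fluorescence intensity with its signal-to-noise ratio.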 The settings on record: small-molecule microarray binding, fluorescence 635 nm; higher = more signal.
Assay [12] is described as follows: small-molecule microarray binders of probe aDKK1, primary screen, biochemical, biotinylated probe, 635/667 nm fluorescence (AID 1099).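 Note: score merges 667nm spot fluorescence with signal to noise across triplicate slides; reference of the scale not given here.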 To be noted: higher = more signal.
A short description of assay [13]: small-molecule microarray binders of probe aCHRDL2, primary screen, biochemical, biotinylated probe, 635/667 nm fluorescence (AID 1100). To be noted: higher = more signal.
Assay [14] in a line: splicing luciferase reporter signal modulators, primary screen, spliceosome inhibition project, cell-based, HEK293, splice +/- reporter (AID 1101).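 Note: HEK293 cells carrying a splicing-competent luciferase reporter gene; test concentration not given here.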 To be noted: luminescence, 24 h, higher = more signal, called active from +8 up or from −8 down.
In assay [15] the target is Fibroblast growth factor 10 (Homo sapiens) (UniProt O15520). Briefly: FGF10 binders on small-molecule microarrays, primary screen, biochemical, small-molecule microarray, 635 nm fluorescence (AID 1102). To be noted: FGF10 binding, fluorescence 635 nm, higher = more signal.
Assay [16] concerns glycogen synthase kinase-3 (GSK3A per assay name; protocol says GSK3B). Nature of the assay: GSK3 binders on small-molecule microarrays, primary screen, biochemical, small-molecule microarray, 635 nm fluorescence, GSK3A (AID 1103). Note: the record names both GSK3A and GSK3B. To be noted: small-molecule microarray binding, fluorescence 635 nm; higher = more signal.
In assay [17] the target is Epidermal growth factor receptor (Homo sapiens) (UniProt P00533). Nature of the assay: EGFR binders on small-molecule microarrays, primary screen, biochemical, small-molecule microarray, 635 nm fluorescence (AID 1104).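 Note: score merges 667 nm emission intensity with spot signal to noise over triplicate slides.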 The settings on record: EGFR binding, higher = more signal.
Assay [18] addresses Follistatin-related protein 3 (Homo sapiens) (UniProt O95633). Briefly: FSTL3 binders on small-molecule microarrays, primary screen, biochemical, small-molecule microarray, 635 nm fluorescence (AID 1105).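 Note: score merges emission near 667 nm and signal to noise per printed spot across three slides.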 To be noted: FSTL3 binding, higher = more signal.
The target in assay [19] is Dickkopf-related protein 1 (Homo sapiens) (UniProt O94907). Nature of the assay: DKK1 binders on small-molecule microarrays, primary screen, biochemical, small-molecule microarray, 635 nm fluorescence scan (AID 1106).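 Note: score merges emission near 667 nm with signal to noise over three replicate slides.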 To be noted: DKK1 binding, higher = more signal.
The subject of assay [20] is Inhibin beta A chain (activin A). Nature of the assay: INHBA (activin A) binders on microarrays, primary screen, biochemical, small-molecule microarray, 635 nm fluorescence scan (AID 1107).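 Note: mouse activin A protein probed at 4.33 µg/mL on printed slides; score merges bound-protein fluorescence near 667 nm with spot signal-to-noise.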 To be noted: small-molecule microarray binding, higher = more signal.

Sequence of Follistatin-related protein 3 (Homo sapiens) (O95633 whole entry, looked up): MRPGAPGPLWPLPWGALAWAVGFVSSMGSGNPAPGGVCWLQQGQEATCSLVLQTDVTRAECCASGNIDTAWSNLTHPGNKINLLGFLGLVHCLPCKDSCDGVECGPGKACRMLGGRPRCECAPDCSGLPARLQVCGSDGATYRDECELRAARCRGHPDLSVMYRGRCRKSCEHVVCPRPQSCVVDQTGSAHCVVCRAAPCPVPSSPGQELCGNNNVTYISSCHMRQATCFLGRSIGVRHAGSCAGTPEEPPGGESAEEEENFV
Sequence of Epidermal growth factor receptor (Homo sapiens) (P00533 whole entry, looked up): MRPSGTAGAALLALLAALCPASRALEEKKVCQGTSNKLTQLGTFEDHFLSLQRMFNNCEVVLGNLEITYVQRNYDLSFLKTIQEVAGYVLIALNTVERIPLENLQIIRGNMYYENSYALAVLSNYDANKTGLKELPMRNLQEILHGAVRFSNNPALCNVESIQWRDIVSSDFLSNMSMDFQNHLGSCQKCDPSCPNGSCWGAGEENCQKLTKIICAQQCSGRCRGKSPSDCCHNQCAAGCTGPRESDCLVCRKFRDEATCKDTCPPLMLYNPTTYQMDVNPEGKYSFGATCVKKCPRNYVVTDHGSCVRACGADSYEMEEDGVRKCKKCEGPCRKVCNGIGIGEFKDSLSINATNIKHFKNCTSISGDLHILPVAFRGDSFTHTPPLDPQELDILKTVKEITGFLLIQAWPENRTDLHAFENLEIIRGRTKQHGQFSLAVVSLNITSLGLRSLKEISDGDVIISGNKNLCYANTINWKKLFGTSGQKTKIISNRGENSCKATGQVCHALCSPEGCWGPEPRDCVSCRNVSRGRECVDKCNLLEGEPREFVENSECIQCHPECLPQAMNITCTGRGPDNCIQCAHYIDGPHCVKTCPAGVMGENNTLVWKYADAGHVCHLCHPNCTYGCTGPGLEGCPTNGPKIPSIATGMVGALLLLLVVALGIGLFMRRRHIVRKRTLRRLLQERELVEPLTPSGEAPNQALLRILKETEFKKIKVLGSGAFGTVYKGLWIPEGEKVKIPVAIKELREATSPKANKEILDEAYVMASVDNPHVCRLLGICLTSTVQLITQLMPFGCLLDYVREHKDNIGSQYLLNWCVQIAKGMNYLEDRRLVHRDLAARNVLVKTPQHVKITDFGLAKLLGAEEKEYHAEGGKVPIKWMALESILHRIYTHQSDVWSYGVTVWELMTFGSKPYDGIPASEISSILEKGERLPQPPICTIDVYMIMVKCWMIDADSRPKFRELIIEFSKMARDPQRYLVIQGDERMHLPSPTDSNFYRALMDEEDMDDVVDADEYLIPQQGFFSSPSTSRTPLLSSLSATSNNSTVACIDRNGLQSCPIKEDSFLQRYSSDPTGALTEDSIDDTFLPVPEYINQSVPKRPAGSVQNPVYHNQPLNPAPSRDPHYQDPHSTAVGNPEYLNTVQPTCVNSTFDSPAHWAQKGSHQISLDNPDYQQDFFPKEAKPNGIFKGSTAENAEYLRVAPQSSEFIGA
Sequence of Dickkopf-related protein 1 (Homo sapiens) (O94907 whole entry, looked up): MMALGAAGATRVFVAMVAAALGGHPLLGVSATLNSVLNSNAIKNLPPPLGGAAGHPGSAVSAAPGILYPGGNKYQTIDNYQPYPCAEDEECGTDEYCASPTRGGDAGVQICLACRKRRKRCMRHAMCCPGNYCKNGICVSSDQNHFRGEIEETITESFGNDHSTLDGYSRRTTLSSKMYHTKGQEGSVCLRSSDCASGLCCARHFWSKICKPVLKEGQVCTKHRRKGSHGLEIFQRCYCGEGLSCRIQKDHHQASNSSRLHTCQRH
Sequence of Fibroblast growth factor 10 (Homo sapiens) (O15520 whole entry, looked up): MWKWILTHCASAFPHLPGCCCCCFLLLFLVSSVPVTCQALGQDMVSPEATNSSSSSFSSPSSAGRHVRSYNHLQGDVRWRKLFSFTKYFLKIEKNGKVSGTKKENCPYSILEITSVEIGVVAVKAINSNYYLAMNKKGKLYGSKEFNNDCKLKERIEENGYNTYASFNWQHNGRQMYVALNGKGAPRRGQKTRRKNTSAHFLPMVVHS
Sequence of Neurogenic locus notch homolog protein 3 (Homo sapiens) (Q9UM47 whole entry, looked up): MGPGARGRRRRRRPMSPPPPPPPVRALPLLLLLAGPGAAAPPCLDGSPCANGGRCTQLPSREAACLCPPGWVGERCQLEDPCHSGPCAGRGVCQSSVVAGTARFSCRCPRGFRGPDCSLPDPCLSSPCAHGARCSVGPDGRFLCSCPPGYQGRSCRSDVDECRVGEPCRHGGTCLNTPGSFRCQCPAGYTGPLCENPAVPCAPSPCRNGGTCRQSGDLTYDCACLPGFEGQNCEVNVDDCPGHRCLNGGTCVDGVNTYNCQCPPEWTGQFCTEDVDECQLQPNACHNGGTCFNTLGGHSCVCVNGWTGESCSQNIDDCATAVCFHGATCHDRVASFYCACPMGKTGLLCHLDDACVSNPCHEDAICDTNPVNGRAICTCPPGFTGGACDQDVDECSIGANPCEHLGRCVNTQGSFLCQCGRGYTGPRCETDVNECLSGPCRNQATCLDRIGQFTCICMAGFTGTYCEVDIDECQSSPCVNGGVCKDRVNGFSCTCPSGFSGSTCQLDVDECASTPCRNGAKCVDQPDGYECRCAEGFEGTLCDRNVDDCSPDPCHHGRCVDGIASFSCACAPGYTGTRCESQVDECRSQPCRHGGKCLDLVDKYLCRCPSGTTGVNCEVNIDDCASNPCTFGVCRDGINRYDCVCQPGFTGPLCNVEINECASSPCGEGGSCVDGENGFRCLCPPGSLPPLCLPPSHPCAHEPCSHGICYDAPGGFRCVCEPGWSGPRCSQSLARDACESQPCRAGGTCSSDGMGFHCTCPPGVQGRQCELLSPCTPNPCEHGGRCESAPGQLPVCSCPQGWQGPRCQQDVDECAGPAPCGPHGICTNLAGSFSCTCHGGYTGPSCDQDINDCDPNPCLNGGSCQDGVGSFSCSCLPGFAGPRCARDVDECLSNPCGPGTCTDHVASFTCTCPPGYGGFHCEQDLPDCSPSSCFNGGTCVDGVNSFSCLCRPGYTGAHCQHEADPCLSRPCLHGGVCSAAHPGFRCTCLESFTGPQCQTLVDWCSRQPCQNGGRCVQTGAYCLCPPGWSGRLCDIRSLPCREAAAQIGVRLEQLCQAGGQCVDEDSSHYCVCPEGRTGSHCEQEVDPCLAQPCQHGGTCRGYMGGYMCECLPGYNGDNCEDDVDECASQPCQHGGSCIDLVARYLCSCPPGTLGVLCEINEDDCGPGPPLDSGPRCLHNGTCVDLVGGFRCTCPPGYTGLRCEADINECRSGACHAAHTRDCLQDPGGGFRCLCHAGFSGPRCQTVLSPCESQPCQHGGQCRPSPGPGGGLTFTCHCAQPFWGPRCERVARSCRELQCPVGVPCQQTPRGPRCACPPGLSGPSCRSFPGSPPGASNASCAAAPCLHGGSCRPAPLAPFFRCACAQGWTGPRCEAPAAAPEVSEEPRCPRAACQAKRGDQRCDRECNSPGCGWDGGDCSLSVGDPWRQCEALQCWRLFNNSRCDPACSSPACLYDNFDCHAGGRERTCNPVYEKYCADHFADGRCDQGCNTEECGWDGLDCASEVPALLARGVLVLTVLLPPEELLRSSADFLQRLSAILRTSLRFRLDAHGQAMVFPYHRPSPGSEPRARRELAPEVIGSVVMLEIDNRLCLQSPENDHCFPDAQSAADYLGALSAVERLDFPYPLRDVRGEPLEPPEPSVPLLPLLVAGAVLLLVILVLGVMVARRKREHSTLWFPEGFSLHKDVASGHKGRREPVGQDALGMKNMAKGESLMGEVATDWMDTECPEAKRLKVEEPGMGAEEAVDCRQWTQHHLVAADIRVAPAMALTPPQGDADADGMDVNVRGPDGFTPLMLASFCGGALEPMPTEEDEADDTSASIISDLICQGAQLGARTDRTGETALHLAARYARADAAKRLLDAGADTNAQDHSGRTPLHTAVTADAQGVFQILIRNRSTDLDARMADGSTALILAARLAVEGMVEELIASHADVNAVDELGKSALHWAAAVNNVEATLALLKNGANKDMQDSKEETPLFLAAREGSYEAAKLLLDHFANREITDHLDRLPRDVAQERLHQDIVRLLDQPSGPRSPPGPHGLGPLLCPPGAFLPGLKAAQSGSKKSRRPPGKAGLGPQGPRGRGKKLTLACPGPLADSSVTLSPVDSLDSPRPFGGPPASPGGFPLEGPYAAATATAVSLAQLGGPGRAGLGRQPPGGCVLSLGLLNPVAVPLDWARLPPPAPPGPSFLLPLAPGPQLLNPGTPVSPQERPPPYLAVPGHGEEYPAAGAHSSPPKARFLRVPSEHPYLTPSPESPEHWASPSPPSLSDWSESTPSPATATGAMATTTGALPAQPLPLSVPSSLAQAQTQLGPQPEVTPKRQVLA
Sequence of Torsin-1A-interacting protein 2 (Homo sapiens) (Q8NFQ8 whole entry, looked up): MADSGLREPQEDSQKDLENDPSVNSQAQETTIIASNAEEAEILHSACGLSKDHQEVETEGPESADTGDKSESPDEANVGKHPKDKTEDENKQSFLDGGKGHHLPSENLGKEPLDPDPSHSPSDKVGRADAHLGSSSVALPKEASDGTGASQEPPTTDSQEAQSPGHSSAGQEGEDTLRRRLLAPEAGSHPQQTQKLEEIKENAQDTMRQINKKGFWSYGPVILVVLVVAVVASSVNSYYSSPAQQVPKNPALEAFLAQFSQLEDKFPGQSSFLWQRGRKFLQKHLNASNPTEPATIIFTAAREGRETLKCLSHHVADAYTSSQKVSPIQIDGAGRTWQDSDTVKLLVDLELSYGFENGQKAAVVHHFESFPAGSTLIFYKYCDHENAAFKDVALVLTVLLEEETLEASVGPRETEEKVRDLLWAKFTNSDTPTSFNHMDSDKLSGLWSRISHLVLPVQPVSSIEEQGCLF

Consider `CC(C)[Si]1(C(C)C)OCc2cc(C3CC3)nc(-c3ccccc3)c21`, for which the composite z-score in [1] is 0.168; in [5] it was -0.431; in assay [7], -0.142; in [8], -0.246; in [9], -0.802; in assay [10] it was -0.216. For the same compound, the composite z-score was 0.0305 in [11]; -0.294 in [12]; 0.525 in [13]; -0.395 in assay [15]; -1.24 in assay [16]; -0.385 in assay [17]. For the same compound, the composite z-score is -0.708 in assay [18], -0.342 in assay [19] and 1.21 in assay [20]. For the same compound, the z-score was -0.604 (inactive) in assay [2]; -3.7 (inactive) in assay [3]; -1.39 (inactive) in assay [4]; 2.13 (inactive) in assay [6]; -2.27 (inactive) in [14].

Regarding `O=C1C2C=CC(C(O)Cc3ccccc3)N(Nc3ccc([N+](=O)[O-])cc3)C2C(=O)N1c1ccccc1` (stereo not given), the composite z-score in [1] stood at 0.623; in assay [5] it was 2.92; in assay [7] it was 0.232; in [8], 0.278; in assay [9], 0.864; in assay [10] it was 0.268. For the same compound, the composite z-score in [11] was found to be 1.04; in [12] it was 1.07; in assay [13] it was 0.498; in assay [15], 0.653; in assay [16] it was 0.539; in assay [17], 0.277. Moreover, the composite z-score in assay [18] is 0.576; in assay [19] it was -0.0044; in [20], 0.582. For the same compound, the z-score in assay [2] is -0.442 (inactive); in assay [3] it was 0.38 (inactive); in [4], 1.18 (inactive); in [6], -0.209 (inactive); in assay [14] it was 0.843 (inactive).

For `CCN1C(C)=C(C(=O)OC)[C@@H](c2ccccc2)N2C(=O)[C@@]3(C(=O)OC)O[C@@]12[C@@H]1C(=O)N(C)C(=O)[C@@H]13`, the composite z-score was 0.962 in assay [1]; 1.44 in [5]; -0.122 in assay [7]; 0.584 in assay [8]; 0.333 in [9]; 0.0692 in [10]. The composite z-score was 0.736 in assay [11]; -0.0561 in [12]; -0.45 in assay [13]; 1.25 in assay [15]; 0.622 in assay [16]; 0.471 in [17]. The composite z-score was 1.41 in [18], 1.1 in [19] and 0.613 in [20]. The z-score in [2] is -0.444 (inactive); in assay [3], -0.76 (inactive); in [4] it was 1.74 (inactive); in assay [6], -0.0517 (inactive); in assay [14], -0.997 (inactive).

As to `CO[C@H]1O[C@H](CO)[C@@H](OC(=O)Nc2ccccc2)[C@H](OC(=O)Nc2ccc3c(c2)OCO3)[C@@H]1OC(=O)Nc1ccc2c(c1)OCO2`, the composite z-score in assay [1] was 1.53; in assay [5], 2.62; in assay [7], -0.0591; in assay [8], -0.0087; in assay [9] it was 0.845; in assay [10], -0.117. In addition, the composite z-score in [11] is 1.51; in [12], 0.355; in [13], 0.749; in assay [15], 0.183; in assay [16] it was 1.19; in assay [17] it was -0.374. Also, the composite z-score in assay [18] was determined as 0.558; in assay [19], 0.355; in assay [20] it was 0.794. The z-score in assay [2] was 0.058 (inactive); in assay [3], -0.1 (inactive); in [4], 3.14 (inactive); in assay [6], 1.67 (inactive); in assay [14], -0.368 (inactive).

On to `COc1cc(CO)cc(I)c1O[C@H]1C=C(C(=O)NCCO)C[C@@H](NCCc2c[nH]c3ccccc23)[C@@H]1O`, for which the composite z-score in assay [1] stood at 1.39; in assay [5] it was 0.499; in assay [7] it was 0.341; in assay [8] it was 0.947; in [9], 0.705; in assay [10], 0.192. In addition, the composite z-score in [11] worked out at 1; in [12], 0.27; in assay [13] it was 0.375; in [15], 1.06; in assay [16], 0.433; in assay [17] it was 0.666. In addition, the composite z-score was found to be 1.05 in assay [18], 0.4 in assay [19] and 1.22 in [20]. Further, the z-score in [2] was 0.004 (inactive); in [3], -12.4 (active); in assay [4] it was -2.09 (inactive); in assay [6], 2.12 (inactive); in assay [14], -1.01 (inactive).

Consider `CCCC=C(CCC)[C@@H](NS(=O)(=O)c1ccc(-c2ccccc2)cc1)c1ccc(C(=O)OC)cc1`, for which the composite z-score in [1] was 0.266; in assay [5], 1.76; in [7], -0.119; in [8], -0.666; in assay [9], -0.616; in [10], -0.059. The composite z-score in assay [11] is -0.127; in assay [12], 0.224; in assay [13] it was 0.516; in assay [15], -0.632; in assay [16], -0.84; in [17], -0.243. Also, the composite z-score in assay [18] was -0.875; in assay [19], -0.422; in assay [20], 0.573. Also, the z-score is 0.282 (inactive) in assay [2]; -1.51 (inactive) in assay [3]; 0.284 (inactive) in assay [4]; -1.9 (inactive) in assay [6]; -2.72 (inactive) in [14].

For the compound `CO[C@H]1COC(=O)[C@@H](OCc2ccccc2)C=C[C@H](C)[C@@H](OC)COC(=O)[C@H](OCc2ccccc2)C=C[C@@H]1C`, the composite z-score is -0.374 in assay [1]; -0.233 in assay [5]; -0.462 in assay [7]; 0.816 in [8]; -0.472 in assay [9]; -0.188 in assay [10]. Also, the composite z-score is -0.0155 in [11]; -0.46 in [12]; -0.984 in assay [13]; 0.181 in assay [15]; -0.0762 in [16]; -0.207 in assay [17]. Besides, the figures for the composite z-score in [18], in [19] and in [20] were 0.172, 0.123 and -0.381, respectively. Besides, the z-score was -2.92 (inactive) in [2]; -2.88 (inactive) in [3]; -0.495 (inactive) in assay [4]; -0.255 (inactive) in assay [6]; -1.8 (inactive) in [14].

For the compound `COc1ccc(NN2C(C(O)c3cc(OC)c(OC)c(OC)c3)C=CC3C(=O)N(C4CCCCC4)C(=O)C32)cc1` (stereo not given), the composite z-score stood at 0.544 in [1]; 2.87 in assay [5]; 0.358 in assay [7]; 0.116 in assay [8]; 1.08 in [9]; 0.142 in assay [10]. In addition, the composite z-score was 0.573 in assay [11]; 1.16 in assay [12]; 1.31 in assay [13]; 0.672 in assay [15]; 1.04 in [16]; -0.187 in assay [17]. In addition, the composite z-score in assay [18] was 0.563; in assay [19] it was -0.61; in [20] it was 0.973. Moreover, the z-score was 0.199 (inactive) in [2]; 0.966 (inactive) in assay [3]; 0.169 (inactive) in assay [4]; -0.319 (inactive) in assay [6]; -0.617 (inactive) in assay [14].

`COc1cc2c(cc1OC)CN(C(=O)[C@@H]1[C@H]3C(=O)O[C@H](c4ccccc4)[C@H](c4ccccc4)N3[C@H](c3ccccc3OCCO)[C@@]13C(=O)Nc1ccccc13)CC2`: the composite z-score in assay [1] was 1.55; in assay [5], 1.76; in assay [7], -0.301; in [8], 0.208; in assay [9], 1.05; in assay [10] it was -0.198. In addition, the composite z-score in [11] is 1.6; in [12], -0.682; in [13], -0.73; in assay [15], 0.748; in assay [16], 1.29; in assay [17], 0.0883. The composite z-score in [18] is 0.317; in [19], -0.134; in [20], 0.358. The z-score in assay [2] is 2.39 (inactive); in assay [3], 1.19 (inactive); in [4] it was 5.58 (inactive); in assay [6], 1.92 (inactive); in [14], -0.239 (inactive).
